Only some compounds are listed: those with a hit (about 0.4% of all), similar ones and a draw of the others.
Rac1 wt GTP bind: modulators of human Rac1 wildtype GTP binding. GST-Rac1 beads, fluorescent GTP binding, flow cytometry; actives lie on both sides; 0 = cold GTP competed, 100 = untreated. GTP binding activity (% of control), % at 10 µM. actives 0.27% (n = 190,000);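 active means GTP binding activity at least 20 points away from the 100% control level, either lower or higher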
HRas wt GTP: modulators of GTP binding to human HRas wildtype; P01112; GST-Ras wt beads, Bodipy-FL-GTP binding, flow cytometry; actives lie on both sides; GTP binding activity, % at 10 µM; actives 0.14% (n = 190,000);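 active means GTP binding activity at least 20% away from the 100% baseline, either lowered as inhibitor or raised as activator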;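 further: 0% = unlabeled GTP competition control and 100% = no-compound control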
Target sequence (P01112 whole entry, looked up): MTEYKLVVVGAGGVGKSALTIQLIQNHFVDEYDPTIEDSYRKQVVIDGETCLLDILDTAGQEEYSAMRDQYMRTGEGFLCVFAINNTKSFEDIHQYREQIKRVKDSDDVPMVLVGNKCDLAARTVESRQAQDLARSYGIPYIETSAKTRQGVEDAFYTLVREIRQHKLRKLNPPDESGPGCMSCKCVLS
Cdc42 wt GTP: modulators (inhibitors or activators) of GTP binding to human Cdc42 wildtype. P60953. GST-Cdc42 beads, Bodipy-GTP binding, flow cytometry; actives lie on both sides. percent activity (GTP binding), % at 10 µM. actives 0.2% (n = 190,000);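 active means percent activity GTP binding at least 20 points away from the 100% baseline, either down as inhibitor or up as activator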;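 further: median bead fluorescence of bound Bodipy-FL-GTP at 100 nM; 0% = excess unlabeled GTP control and 100% = no compound control; below 100% means less GTP binding so inhibitor and above means activator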
Target sequence (P60953 whole entry, looked up): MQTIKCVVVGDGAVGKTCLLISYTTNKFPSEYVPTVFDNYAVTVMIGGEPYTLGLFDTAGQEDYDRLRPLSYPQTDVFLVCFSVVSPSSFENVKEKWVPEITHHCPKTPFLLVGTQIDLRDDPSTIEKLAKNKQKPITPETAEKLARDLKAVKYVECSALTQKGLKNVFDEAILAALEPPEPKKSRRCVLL
Rab7 wt GTP bind: dog Rab7 wildtype GTP binding, inhibitors and activators; GST-Rab7 beads, fluorescent GTP binding, flow cytometry; actives lie on both sides; untreated = 100%, excess cold GTP = 0%; GTP binding activity (percent of control), % at 10 µM; actives 0.055% (n = 190,000); AID 758;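 active means fluorescent GTP binding to Rab7 beads changed by at least 20 points from the 100% baseline, either direction, mostly lower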;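 further: median green fluorescence of bound Bodipy-FL-GTP per Rab7 bead population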
Rab2A wt mod: changes GTP binding to wildtype dog Rab2A, up or down. GST-Rab2 wt beads, Bodipy-GTP binding, flow cytometry. GTP binding activity, % at 10 µM. actives 0.19% (n = 190,000). P61105;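 active means GTP binding activity at least 20 points away from 100%, either lowered or raised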;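 further: 0% = beads with excess unlabeled GTP and 100% = no-compound control corrected for plate trend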
Rac1 act GTP bind: alters GTP binding to activated mutant human Rac1; P63000; GST-Rac1 activated beads, fluorescent GTP binding, flow cytometry; actives lie on both sides; 100% means binding = to untreated wells; percent activity (GTP binding), % at 10 µM; actives 0.11% (n = 190,000);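 active means GTP binding at least 20 percentage points away from the 100% baseline, in either direction, so actives lie on both sides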
Active calls of the source: *; . = no result given; [ ] = dose if it differs, or a comment.

SMILES	Rac1 wt GTP bind	HRas wt GTP	Cdc42 wt GTP	Rab7 wt GTP bind	Rab2A wt mod	Rac1 act GTP bind
Cc1ccccc1Nc1nc(NCc2ccco2)c2ccccc2n1	100.0	102.0	100.0	99.0	101.0	98.0
N#C/C(=C\c1ccco1)c1nc2ccccc2s1	100.0	100.0	98.0	96.0	99.0	99.0
N#C/C(=C/c1ccc(O)c([N+](=O)[O-])c1)C(=O)Nc1ccccc1	77.0*	86.0	79.0*	102.0	84.0	87.0
COc1cc2c(cc1OC)-c1cc(NCc3ccccn3)nc(=O)n1CC2	83.0	79.0*	79.0*	87.0	80.0	84.0
CCOc1cccc(Nc2cc3n(c(=O)n2)CCc2cc(OC)c(OC)cc2-3)c1	78.0*	85.0	83.0	92.0	84.0	87.0
CCOP(=O)(OCC)C(Nc1ccc(OC)cc1)c1ccco1 (stereo not drawn)	108.0	99.0	101.0	98.0	101.0	96.0
CC(=O)Nc1ccc(S(=O)(=O)Nc2cccc(NC(=O)c3ccco3)c2)cc1	89.0	92.0	88.0	96.0	93.0	93.0
C/C(=N\S(=O)(=O)c1ccc(C)cc1)NC(=S)Nc1ccccc1	95.0	99.0	101.0	103.0	99.0	94.0
O=C(OCc1ccccc1)c1cccnc1Cl	96.0	98.0	94.0	106.0	99.0	93.0
N=c1c2ccccc2nnn1-c1ccc(C(F)(F)F)cc1	93.0	93.0	91.0	98.0	93.0	92.0
Cc1ccc(/C=C2\SC(=S)N(C(Cc3ccccc3)C(=O)O)C2=O)cc1 (stereo not drawn)	83.0	85.0	82.0	92.0	79.0*	80.0
CCCCCCCCSc1nnc2[nH]c(=O)cc(N)n12	.	84.0	69.0*	.	.	.
Clc1ccccc1Nc1nc(-c2cccnc2)cs1	97.0	94.0	97.0	94.0	95.0	95.0
O=C(O)CCC(=O)Nc1ccc(/C=C/C(=O)C2CC2)cc1	98.0	97.0	99.0	95.0	97.0	97.0
Cc1ccc(C)c(N(CC(N)=O)S(C)(=O)=O)c1	67.0*	74.0*	75.0*	78.0*	72.0*	71.0*
O=C(Cc1ccc(Nc2nc(=S)[nH]c3ccccc23)cc1)NC1CCCCC1	57.0*	68.0*	65.0*	82.0	66.0*	76.0*
CC(C)Cn1c(N)c(S(=O)(=O)c2cccs2)c2nc3ccccc3nc21	100.0	100.0	101.0	99.0	100.0	99.0
COc1cccc(C2CC(c3ccccc3)Nc3ncnn32)c1 (stereo not drawn)	123.0*[activator]	103.0	113.0	98.0	106.0	102.0
CC(C)(C)NC(=O)NC(=O)COC(=O)c1cccc(S(=O)(=O)N2CCCCC2)c1	104.0	104.0	99.0	103.0	100.0	101.0
N#C/C(=C(/O)COc1ccc(Br)cc1)c1nnc2n1CCCCC2	78.0*	81.0	76.0*	80.0	77.0*	75.0*
Cc1ccc(C)c(CSc2ncccc2C(=O)O)c1	144.0*[activator]	113.0	132.0*[activator]	114.0	114.0	126.0*[activator]
O=C(Nc1ccc(S(=O)(=O)N2CCCc3ccccc32)cc1)C1CCCO1 (stereo not drawn)	120.0*[activator]	110.0	117.0	103.0	111.0	102.0
CCOC(=O)c1c(NC(=O)C(=O)N/N=C/c2ccc(O)c(OC)c2)sc2c1CCCCC2	104.0	98.0	61.0*	98.0	94.0	98.0
Cc1ccc(CSc2nnc(-c3ccncc3)n2CC2CCCO2)cc1 (stereo not drawn)	103.0	102.0	103.0	100.0	99.0	102.0
COc1ccc(S(=O)(=O)n2oc(=O)cc2-c2ccccc2)cc1	94.0	83.0	79.0*	89.0	79.0*	90.0
SMILES	Rac1 wt GTP bind	HRas wt GTP	Cdc42 wt GTP	Rab7 wt GTP bind	Rab2A wt mod	Rac1 act GTP bind
Cc1cc(N/N=C/c2ccc(O)cc2O)nc(-c2ccccc2O)n1	71.0*	79.0*	81.0	94.0	77.0*	89.0
COc1cc(/C=C2\SC(c3ccccc3)=NC2=O)cc(Cl)c1O	81.0	81.0	78.0*	88.0	77.0*	81.0
CCc1ccccc1NC(=O)N1C2CCCC1CC(NC(C)=O)C2 (stereo not drawn)	139.0*[activator]	104.0	126.0*[activator]	95.0	108.0	107.0
FC(F)c1nc2ccccc2[nH]1	101.0	100.0	100.0	100.0	99.0	97.0
NS(=O)(=O)c1ccc(N2N=C(c3ccccc3)CC2c2ccccc2)cc1 (stereo not drawn)	99.0	98.0	71.0*	94.0	100.0	97.0
COc1ccc(-c2cc(C#N)nc(N3CCNCC3)n2)cc1	131.0*[activator]	125.0*[activator]	131.0*[activator]	113.0	127.0*[activator]	131.0*[activator]
CCn1cc(C(=O)OCC(=O)c2cc(C)n(-c3ccccc3)c2C)c(=O)c2ccc(C)nc21	90.0	93.0	87.0	100.0	90.0	87.0
O=C(NCc1cccs1)c1cnc2ccccn2c1=O	103.0	99.0	101.0	100.0	98.0	96.0
O=C(OCc1nnc(-c2ccccc2)o1)c1ccc(Cl)cc1	91.0	92.0	93.0	92.0	91.0	91.0
CCc1cc(=O)[nH]c(SCCC(F)=C(F)F)n1	96.0	97.0	95.0	105.0	98.0	94.0
Cc1ccc(S(=O)(=O)N(C)C)cc1NC(=O)COC(=O)c1ccc(Cl)cc1	144.0*[activator]	105.0	113.0	109.0	108.0	109.0
COc1cc2c(cc1OC)-c1cc(NC3CCCCCCC3)nc(=O)n1CC2	89.0	77.0*	77.0*	91.0	80.0	88.0
CCOc1cccc(CN2CCN(CCc3ccccc3)C(CCO)C2)c1O (stereo not drawn)	88.0	85.0	87.0	98.0	89.0	85.0
c1ccc2[nH]c3cc4ncnc4cc3nc2c1	79.0*	77.0*	83.0	87.0	77.0*	91.0
COc1ccc(-n2c(SC(CN3CCCCC3)CN3CCCC3=O)nc3ccccc3c2=O)cc1 (stereo not drawn)	105.0	99.0	98.0	97.0	97.0	99.0
CCOC(=O)c1c(NC(=O)C(=O)N/N=C/c2ccc(OCC)cc2)sc2c1CCCCC2	104.0	102.0	97.0	97.0	99.0	99.0
COc1ccccc1N1C(=O)c2cccc3c(C(=O)O)ccc(c23)C1=O	114.0	103.0	106.0	103.0	103.0	98.0
COc1ccc(OCc2nc3c4cc(OC)c(OC)cc4nc(=S)n3[nH]2)cc1	77.0*	82.0	87.0	90.0	83.0	89.0
COC(=O)C1=NN(C(=O)c2cccc(Br)c2)C(O)(c2ccc(Cl)cc2)C1 (stereo not drawn)	85.0	85.0	78.0*	94.0	82.0	79.0*

Bioassay records (PubChem)
